The panel holds about 79,000 compounds, 15% with a hit somewhere; the sample as a whole holds those more often. A number with no mark means an inactive call. Active and inactive are the calls of the source. Cut-off read from the data, not from the text of the source: active = growth inhibition above about 70%; inactive = the rest.

Assay [1] can be described thus: NCI Yeast Anticancer Drug Screen. Data for the rad50 strain (AID 155).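 Note: 0% = growth of vehicle-only cultures of the same strain.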 Conditions: S. cerevisiae rad50 strain growth inhibition, hits give high values. In outline: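 DNA repair mutant yeast, compound exposure, growth read-out; inhibition is taken relative to vehicle.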
The nature of assay [2]: NCI Yeast Anticancer Drug Screen. Data for the mec2-1 strain (AID 157). Conditions: S. cerevisiae mec2-1 strain, hits give high values. In outline:
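Readout is yeast growth inhibition, normalised to vehicle-treated controls, in the mec2-1 strain exposed to compound.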

Assay [3] can be described thus: NCI Yeast Anticancer Drug Screen. Data for the sgs1 mgt1 strain (AID 161).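 Note: 0% = growth of cultures given vehicle only.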 Particulars: S. cerevisiae sgs1 mgt1 strain, hits give high values. The method in brief:
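Growth of a repair-deficient yeast mutant was monitored after compound treatment and expressed as inhibition relative to vehicle-treated cultures.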

The nature of assay [4]: NCI Yeast Anticancer Drug Screen. Data for the bub3 strain (AID 167). Particulars: S. cerevisiae bub3 mutant strain, hits give high values. In outline: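 In this screen, a yeast mutant lacking normal mitotic checkpoint function is challenged with compound. Relative growth versus vehicle gives the inhibition value.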
A short description of assay [5]: NCI Yeast Anticancer Drug Screen. Data for the mlh1 rad18 strain (AID 175). Conditions: S. cerevisiae mlh1 rad18 strain growth inhibition, hits give high values. In outline: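 Test agents were incubated with a yeast strain of defined genotype (DNA damage repair defect). Inhibition of growth was derived by comparison with vehicle-exposed cultures.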
The nature of assay [6]: NCI Yeast Anticancer Drug Screen. Data for the cln2 rad14 strain (AID 165).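 Note: 0% = growth equal to vehicle treated cultures.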 Particulars: S. cerevisiae cln2 rad14 strain, hits give high values. In outline: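 Relative to vehicle controls, growth inhibition of compound-treated cln2 rad14 yeast was recorded.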
The mark [7] stands for this setting: at 5.0 µM (retest, dose inferred, filed as 0.5).
Where [8] appears, read: at 50.0 µM (retest, dose inferred, filed as 5.0).

`O=C([CH-]C(=O)c1ccccc1)c1ccccc1.O=C([CH-]C(=O)c1ccccc1)c1ccccc1.[Nd+3].[OH-].[OH3+]`: the growth inhibition in assay [1] (setting [7]) was 34%; in assay [1] (setting [8]), 34%; in assay [1] (at 50.0 µM) it was 92.2% (active); in assay [2] (setting [7]) it was 11%; in assay [2] (setting [8]) it was 11%; in assay [2] (at 50.0 µM), 93.7% (active). Moreover, the growth inhibition in assay [3] (setting [7]) was 38%; in assay [3] (setting [8]) it was 38%; in assay [3] (at 50.0 µM), 94.2% (active); in assay [4] (setting [7]), 36%; in assay [4] (setting [8]), 36%; in assay [4] (at 50.0 µM), 92.2% (active). The growth inhibition in assay [5] (setting [7]) was 30%; in assay [5] (setting [8]) it was 30%; in assay [5] (at 50.0 µM) it was 89.8% (active).
As to `O=C([CH-]C(=O)c1ccccc1)c1ccccc1.O=C([CH-]C(=O)c1ccccc1)c1ccccc1.[La+3].[OH-].[OH3+]`, the growth inhibition was 24% in assay [1] (setting [7]); 24% in assay [1] (setting [8]); 92% (active) in assay [1] (at 50.0 µM); 23% in assay [2] (setting [7]); 23% in assay [2] (setting [8]); 93.5% (active) in assay [2] (at 50.0 µM). In addition, the growth inhibition in assay [3] (setting [7]) was 27%; in assay [3] (setting [8]), 27%; in assay [3] (at 50.0 µM) it was 93.7% (active); in assay [4] (setting [7]), 37%; in assay [4] (setting [8]), 37%; in assay [4] (at 50.0 µM), 91.2% (active). Moreover, the growth inhibition in assay [5] (setting [7]) is 25%; in assay [5] (setting [8]) it was 25%; in assay [5] (at 50.0 µM), 88.2% (active).
As for `CCC[CH2][Sn-]([CH2]CCC)([CH2]CCC)[O]c1cc(Cl)c(Cl)cc1Cl`, the growth inhibition in assay [1] (setting [7]) is 99% (active); in assay [1] (setting [8]) it was 96% (active); in assay [1] (at 50.0 µM) it was 90% (active); in assay [2] (setting [7]), 100% (active); in assay [2] (setting [8]), 100% (active); in assay [2] (at 50.0 µM) it was 93.2% (active). Also, the growth inhibition in assay [3] (setting [7]) was 100% (active); in assay [3] (setting [8]), 100% (active); in assay [3] (at 50.0 µM) it was 93.2% (active); in assay [4] (setting [7]), 100% (active); in assay [4] (setting [8]), 100% (active); in assay [4] (at 50.0 µM) it was 91.8% (active). Moreover, the growth inhibition in assay [5] (setting [7]) is 99% (active); in assay [5] (setting [8]), 94% (active); in assay [5] (at 50.0 µM) it was 90.2% (active).
In the case of `O=C([CH-]C(=O)c1ccccc1)c1ccccc1.O=C([CH-]C(=O)c1ccccc1)c1ccccc1.O=C([CH-]C(=O)c1ccccc1)c1ccccc1.[Nd+3].[OH3+]`, the growth inhibition in assay [1] (setting [7]) was 49%; in assay [1] (setting [8]), 99% (active); in assay [1] (at 50.0 µM), 91.8% (active); in assay [2] (setting [7]) it was 43%; in assay [2] (setting [8]), 100% (active); in assay [2] (at 50.0 µM), 93.8% (active). For the same molecule, the growth inhibition in assay [3] (setting [7]) is 55%; in assay [3] (setting [8]), 100% (active); in assay [3] (at 50.0 µM), 93.8% (active); in assay [4] (setting [7]) it was 61%; in assay [4] (setting [8]), 99% (active); in assay [4] (at 50.0 µM), 92.5% (active). Further, the growth inhibition in assay [5] (setting [7]) is 60%; in assay [5] (setting [8]), 100% (active); in assay [5] (at 50.0 µM), 91.2% (active).
On to `CC(=O)[O-].O=C([CH-]C(=O)c1ccccc1)c1ccccc1.O=C([CH-]C(=O)c1ccccc1)c1ccccc1.[Dy+3]`, for which the growth inhibition was 44% in assay [1] (setting [7]); 99% (active) in assay [1] (setting [8]); 91.5% (active) in assay [1] (at 50.0 µM); 35% in assay [2] (setting [7]); 99% (active) in assay [2] (setting [8]); 93.2% (active) in assay [2] (at 50.0 µM). Also, the growth inhibition in assay [3] (setting [7]) is 44%; in assay [3] (setting [8]), 100% (active); in assay [3] (at 50.0 µM), 93.4% (active); in assay [4] (setting [7]) it was 57%; in assay [4] (setting [8]) it was 96% (active); in assay [4] (at 50.0 µM), 92.1% (active). Moreover, the growth inhibition in assay [5] (setting [7]) was 50%; in assay [5] (setting [8]), 98% (active); in assay [5] (at 50.0 µM) it was 91.3% (active).
On to `C[N+](C)(C)CC1CCCC(C[N+](C)(C)C)C1O` (stereo not given), for which the growth inhibition in assay [1] (setting [7]) was 2%; in assay [1] (setting [8]), 65%; in assay [1] (at 50.0 µM) it was 92.3% (active); in assay [2] (setting [7]), -3%; in assay [2] (setting [8]), 46%; in assay [2] (at 50.0 µM) it was 43.4%. Further, the growth inhibition was -5% in assay [6] (setting [7]); 39% in assay [6] (setting [8]); 6.5% in assay [6] (at 50.0 µM); -4% in assay [4] (setting [7]); 70% (active) in assay [4] (setting [8]); 67.7% in assay [4] (at 50.0 µM). Moreover, the growth inhibition in assay [5] (setting [7]) is 0%; in assay [5] (setting [8]) it was 80% (active); in assay [5] (at 50.0 µM), 95.2% (active).
`C[SH+]c1ccccc1N=Cc1ccccn1.C[SH+]c1ccccc1N=Cc1ccccn1.[Ni+2].[O-][Cl+3]([O-])([O-])[O-]`: the growth inhibition in assay [1] (setting [7]) is -3%; in assay [1] (setting [8]) it was 11%; in assay [1] (at 50.0 µM), 99% (active); in assay [2] (setting [7]), -5%; in assay [2] (setting [8]), 5%; in assay [2] (at 50.0 µM), 97.2% (active). Moreover, the growth inhibition in assay [6] (setting [7]) is 3%; in assay [6] (setting [8]) it was 7%; in assay [6] (at 50.0 µM) it was 58.2%; in assay [4] (setting [7]) it was -4%; in assay [4] (setting [8]) it was 2%; in assay [4] (at 50.0 µM), 98.8% (active). Besides, the growth inhibition in assay [5] (setting [7]) was 1%; in assay [5] (setting [8]), 16%; in assay [5] (at 50.0 µM) it was 98% (active).
`COc1cc(/C=C(/C)[N+](=O)[O-])c([N+](=O)[O-])cc1OC`: the growth inhibition in assay [1] (setting [7]) was 29%; in assay [1] (setting [8]), 75% (active); in assay [1] (at 50.0 µM), 88.3% (active); in assay [2] (setting [7]), 2%; in assay [2] (setting [8]), 33%; in assay [2] (at 50.0 µM) it was 85.5% (active). Moreover, the growth inhibition in assay [3] (setting [7]) is 14%; in assay [3] (setting [8]), 65%; in assay [3] (at 50.0 µM) it was 71.7% (active); in assay [4] (setting [7]) it was 0%; in assay [4] (setting [8]), 54%; in assay [4] (at 50.0 µM) it was 67%. The growth inhibition in assay [5] (setting [7]) was 10%; in assay [5] (setting [8]), 35%; in assay [5] (at 50.0 µM), 71.7% (active).
With `O=C([CH-]C(=O)c1ccccc1)c1ccccc1.O=C([CH-]C(=O)c1ccccc1)c1ccccc1.O=C([CH-]C(=O)c1ccccc1)c1ccccc1.[Cl-].[Zr+4]`, the growth inhibition was 36% in assay [1] (setting [7]); 89% (active) in assay [1] (setting [8]); 87.5% (active) in assay [1] (at 50.0 µM); 38% in assay [2] (setting [7]); 83% (active) in assay [2] (setting [8]); 67.3% in assay [2] (at 50.0 µM). Also, the growth inhibition in assay [3] (setting [7]) was 45%; in assay [3] (setting [8]) it was 93% (active); in assay [3] (at 50.0 µM), 86.7% (active); in assay [4] (setting [7]), 62%; in assay [4] (setting [8]) it was 93% (active); in assay [4] (at 50.0 µM) it was 89.7% (active). In addition, the growth inhibition in assay [5] (setting [7]) is 29%; in assay [5] (setting [8]) it was 93% (active); in assay [5] (at 50.0 µM), 87.8% (active).
Take `O=C([CH-]C(=O)c1ccccc1)c1ccccc1.O=C([CH-]C(=O)c1ccccc1)c1ccccc1.O=C([CH-]C(=O)c1ccccc1)c1ccccc1.[OH3+].[Y+3]`: the growth inhibition in assay [1] (setting [7]) was 46%; in assay [1] (setting [8]) it was 99% (active); in assay [1] (at 50.0 µM) it was 91.6% (active); in assay [2] (setting [7]), 42%; in assay [2] (setting [8]), 100% (active); in assay [2] (at 50.0 µM), 93.5% (active). Besides, the growth inhibition in assay [3] (setting [7]) is 53%; in assay [3] (setting [8]), 100% (active); in assay [3] (at 50.0 µM), 94.1% (active); in assay [4] (setting [7]), 63%; in assay [4] (setting [8]), 84% (active); in assay [4] (at 50.0 µM) it was 92.5% (active). Besides, the growth inhibition in assay [5] (setting [7]) is 56%; in assay [5] (setting [8]), 100% (active); in assay [5] (at 50.0 µM), 91.5% (active).
Turning to `C/C(=C\c1ccccc1)[N+](=O)[O-]`, the growth inhibition in assay [1] (setting [7]) is 96% (active); in assay [1] (setting [8]), 99% (active); in assay [1] (at 50.0 µM), 98.7% (active); in assay [2] (setting [7]) it was 26%; in assay [2] (setting [8]), 100% (active); in assay [2] (at 50.0 µM), 93.2% (active). Further, the growth inhibition in assay [3] (setting [7]) is 26%; in assay [3] (setting [8]), 98% (active); in assay [3] (at 50.0 µM) it was 92.4% (active); in assay [4] (setting [7]), 12%; in assay [4] (setting [8]), 99% (active); in assay [4] (at 50.0 µM), 94.2% (active). Besides, the growth inhibition is 35% in assay [5] (setting [7]), 99% (active) in assay [5] (setting [8]) and 99.3% (active) in assay [5] (at 50.0 µM).

The record behind these values is PubChem BioAssay (NCI).
